# Experimental data from PubChem BioAssay (NCI).
# This is part of a sample that, as a whole, favours compounds with a hit. Of some 83,000 tested, about 20% had one in any assay.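 Treatment: one concentration, 48 hours, 96-well format. Scoring: percent growth, with anything below 10 considered active.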 A number with no mark means an inactive call. The source made the active and inactive calls.
# System: MDA-MB-468 breast
# Experiment: NCI-60 one-dose screen, 48 h (100 = growth as untreated, 0 = no growth, -100 = all killed)
# Settings: 10 µM unless noted
row,SMILES,growth
1,COc1cc2c(cc1[N+](=O)[O-])-c1ccc([N+](=O)[O-])cc1/C2=N\O,49.4%
2,C[n+]1cccc(CC(=O)NO)c1,88.3%
3,O=C1c2ccccc2C(=O)C1c1ccc(Br)cc1,115%
4,COc1ccc(-c2nc(Nc3nc4ccccc4[nH]3)nc(N)c2C#N)cc1,121%
5,O=C(c1ccc(C(F)(F)F)c(Cl)c1)N(Cc1ccc(Cl)cc1)c1ccc(-c2cc(C(F)(F)F)[nH]n2)c(O)c1,-11.5% (active)
6,COc1cc(C2CC(c3ccc(C)cc3)=NN2C=O)ccc1Oc1nc2c(c(=O)n(C)c(=O)n2C)n1C (stereo not given),73.8%
7,COc1cc(NCC(=O)Nc2cc(Nc3cccc(C(F)(F)F)c3)ncn2)c(Cl)c(OC)c1Cl,101%
8,COc1ccc(-c2ccc(-c3ccc(C(=N)N)s3)s2)cc1Cl,-12.5% (active)
9,O=C1/C(=C/c2ccc(O)cc2)CSc2ccc(Cl)cc21,30.2%
10,O=C(Nc1cccc(Cl)c1)c1cc(N=Nc2ccc([N+](=O)[O-])cc2Cl)ccc1O,67.8%
11,CC[C@H](Nc1nc(N)nc(C)c1C#N)c1nc2cccc(NCc3ccc(C(=O)NO)cc3)c2c(=O)n1-c1ccccc1,3.26% (active)
12,CCn1c2ccc(/C=N/NS(=O)(=O)CCN(C)C)cc2c2cc(/C=N/NS(=O)(=O)CCN(C)C)ccc21,92.9%
13,O=S(=O)(NCCNc1cc(-c2c(-c3cccc(O)c3)nc3sccn23)ccn1)c1ccc(C(F)(F)F)cc1,30.7%
14,CCCCCCCC/C=C/CCCCCCCC1=NC(C)(C)CN1C(C)C,-70.1% (active)
15,COc1ccc(-c2cc(C(=O)N=Nc3c(O)[nH]c4ccccc34)c3ccccc3n2)cc1OC,92.3%
16,Nc1nc(-c2cccc([N+](=O)[O-])c2)c(N=Nc2ccccc2[N+](=O)[O-])s1,74.8%
17,O=C(O)CNS(=O)(=O)c1ccc(OCCOc2ccc(S(=O)(=O)NCC(=O)O)cc2)cc1,97.7%
18,Fc1ccc(-c2cc3nc(C(Cl)Cl)nc(-c4ccc(Cl)cc4)n3n2)cc1,-76.3% (active)
19,OC(c1cc(C23CC4CC(CC(C4)C2)C3)nc2c(Cl)cc(Cl)cc12)C1CCCCN1 (stereo not given),-89.7% (active)
20,O=C1CCC(C(=O)NN(c2ccccc2)c2ccccc2)N1 (stereo not given),94.5%

row,SMILES,growth
1,O=Cc1ccc([N+](=O)[O-])s1,103%
2,CC(C)NC(=O)c1cc(-c2ccc(NC(=O)Nc3ccc(N4CCOCC4)c(C(F)(F)F)c3)cc2)nc2cccnc12,92.1%
3,C/C(=N\NC(=S)N1CCCC1)c1ccccn1,-31.9% (active)
4,Cn1cc(-c2csc(-c3cn(CCN)c4ccc(Br)cc34)n2)c2cccnc21,28.6%
5,O=C(Nc1ccc(Nc2cc(Nc3ccccc3)ncn2)cc1)Nc1cc(C(F)(F)F)ccc1F,55.3%
6,Cc1cccc(NC(c2cc3cccc4ccc5cccc2c5c43)c2nnnn2C(C)(C)C)c1C (stereo not given),-10.3% (active)
7,Cc1cc(N2CCN(c3ccnc4cc(Cl)ccc34)CC2)nc(N2CCOCC2)n1,68.7%
8,Cc1c2ncccc2nc2[nH]c3ccc(OCCN(C)C)cc3c12,-34.7% (active)
9,CC(NNC(=S)N1CCCCCC1)c1ccc2ccccc2n1 (stereo not given),30.3%
10,CCc1cc2c(cc1Cl)nc1c(=O)[nH]c(=O)nc-1n2CCOCC(C)C,43.8%
11,OCCNc1nc(Nc2ccc(Cl)c(Cl)c2)nc2ccccc12,-10.6% (active)
12,O=C(/C=C\c1ccc(NCc2ccc(C(=O)O)cc2)cc1)CCl,76.7%
13,Nc1c(S(=O)(=O)O)cc2c3c(cccc13)C(=O)OC2=O,85.9%
14,COC(=O)c1ccc(NC(=O)Nc2ccc(C(=O)OC)cc2)cc1,97.9%
15,CC[C@@H]1NC(=O)[C@@H]2CCCCN2C(=O)[C@@H]2CCCN2C(=O)[C@@H](NC(=O)[C@H](Cc2cc(F)cc(F)c2)NC(=O)Nc2ccc(C3CC3)cc2F)[C@H](C)OC(=O)[C@@H]2C[C@@H](C)CN2C1=O,-33.6% (active)
16,Nc1nc(-c2cccc3ccccc23)cc2ccccc12,-4.35% (active)
17,Nc1n[nH]c2cccc(C#Cc3cccc(C(=O)Nc4cc(CN5CCOCC5)cc(C(F)(F)F)c4)c3)c12,89.7%
18,CCN(CC)CCCNC(=O)c1ccc(N)cc1O,85.7%
19,COc1c(F)cc(-n2c(C(=O)N3CC(F)C3)cc3cccnc32)cc1F,98.4%
20,O=S(=O)(NCCCNc1nccc(-n2cnc3ccccc32)n1)c1ccc(C(F)(F)F)cc1,76.2%
